# Assay results taken from PubChem BioAssay (EPA / NIEHS).
# Several values for one entry are separate records, joined by “and”; a condition that tells them apart may be missing. Equal values may be shown once. Records with an inconclusive call do not appear. A structure can be active in one record and inactive in another. Activity calls are given as the source filed them. The calls were made as follows, unless noted: active = hit-call score of the fitted dose curve at least 0.9, where 1 is the maximum; inconclusive = response in the unintended direction; inactive = score below 0.9.
# What was measured:
# [1] = ATG_XTT_Cytotoxicity: Cytotoxicity Assessment in the Attagene TRANS-FACTORIAL HepG2 Assay (AID 2283584);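 as to AC50: cells exposed to compound for 24 h before reading; active means loss of viability signal versus DMSO baseline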
# Outline: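 HepG2 human liver cells, transiently transfected with multiple GAL4-UAS reporter units, were dosed and read at 24 h by XTT as cell number. Loss of signal was fitted relative to DMSO negative control baseline.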
# [2] = read-out: sulfotransferase 2A1 (SULT2A1), SULT2A1 (gene 6822); experiment: LTEA_HepaRG_SULT2A1: Life Technologies and Expression Analysis (LTEA) Assay for sulfotransferase 2A1 (SULT2A1) using HepaRG (AID 2283531; active = hit-call score of the fitted dose curve at least 0.9, where 1 is the maximum; inactive = score below 0.9); settings: mRNA level, 48 h; actives raise or lower the signal
# Outline: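 Differentiated human HepaRG cells in serum-free induction medium were exposed for 48 h to eight half-log concentrations (top 100 uM, 0.5% DMSO). SULT2A1 mRNA was measured by qRT-PCR, normalized to ACTB, GAPDH and POLR2A, and fitted bidirectionally against DMSO.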
# [3] = read-out: Transforming Growth Factor (TGFA), TGFA (gene 7039); experiment: LTEA_HepaRG_TGFA: Life Technologies and Expression Analysis (LTEA) Assay for Transforming Growth Factor (TGFA) using HepaRG (AID 2283532; active = hit-call score of the fitted dose curve at least 0.9, where 1 is the maximum; inactive = score below 0.9); settings: mRNA level, 48 h; actives raise or lower the signal
# Outline: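 Gene expression of TGFA was quantified by qRT-PCR after human HepaRG cells were treated for 48 h with test chemicals (eight concentrations, highest 100 uM, 0.5% DMSO). Activity in either direction was fitted relative to DMSO.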
# [4] = read-out: Transforming Growth Factor (TGFB1), TGFB1 (gene 7040); experiment: LTEA_HepaRG_TGFB1: Life Technologies and Expression Analysis (LTEA) Assay for Transforming Growth Factor (TGFB1) Transporter using HepaRG (AID 2283533; active = hit-call score of the fitted dose curve at least 0.9, where 1 is the maximum; inactive = score below 0.9); settings: mRNA level, 48 h; actives raise or lower the signal
# Outline: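 Differentiated human HepaRG cells in serum-free induction medium were exposed in duplicate for 48 h to eight concentrations (top 100 uM, half-log steps, 0.5% DMSO). TGFB1 mRNA was quantified by qRT-PCR, normalized to ACTB, GAPDH, POLR2A, and fitted bidirectionally against DMSO.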
# TIMP1, TIMP1 (gene 7076) = experiment: LTEA_HepaRG_TIMP1: Life Technologies and Expression Analysis (LTEA) Assay for TIMP1 using HepaRG (AID 2283534; active = hit-call score of the fitted dose curve at least 0.9, where 1 is the maximum; inactive = score below 0.9;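 also: TaqMan qRT-PCR signal normalized to ACTB GAPDH and POLR2A housekeeping genes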); settings: mRNA level, 48 h; actives raise or lower the signal
# Outline: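 Differentiated human HepaRG cells in serum-free induction medium were exposed 48 h to chemicals (8 half-log concentrations, top 100 uM, 0.5% DMSO). TIMP1 mRNA was quantified by TaqMan qRT-PCR, normalized to ACTB/GAPDH/POLR2A; bidirectional fit versus DMSO.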
# [5] = read-out: Tumor necrosis factor receptor 1 (TNFRSF1A), TNFRSF1A (gene 7132); experiment: LTEA_HepaRG_TNFRSF1A: Life Technologies and Expression Analysis (LTEA) Assay for Tumor necrosis factor receptor 1 (TNFRSF1A) using HepaRG (AID 2283535; active = hit-call score of the fitted dose curve at least 0.9, where 1 is the maximum; inactive = score below 0.9); settings: mRNA level, 48 h; actives raise or lower the signal
# Outline: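 Differentiated human HepaRG cells were exposed in duplicate for 48 h in serum-free induction medium to eight concentrations (top 100 uM, half-log steps, 0.5% DMSO). TNFRSF1A mRNA was quantified by qRT-PCR, normalized to ACTB, GAPDH and POLR2A, then fitted bidirectionally against DMSO.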
# [6] = read-out: Thyroid Hormone Responsive (THRSP), THRSP (gene 7069); experiment: LTEA_HepaRG_THRSP: Life Technologies and Expression Analysis (LTEA) Assay for Thyroid Hormone Responsive (THRSP) using HepaRG (AID 2283536; active = hit-call score of the fitted dose curve at least 0.9, where 1 is the maximum; inactive = score below 0.9); settings: mRNA level, 48 h; actives raise or lower the signal
# Outline: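 Cell model: human HepaRG, approx. 100,000 cells/well, 0.5% DMSO vehicle. Exposure lasts 48 h; phenobarbital 1 mM serves as induction positive control. Gene expression is measured by qRT-PCR against three endogenous control genes.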
# [7] = read-out: Cellular tumor antigen p53 (Homo sapiens) (UniProt P04637); experiment: LTEA_HepaRG_TP53: Life Technologies and Expression Analysis (LTEA) Assay for Tumor Protein P53 (TP53) using HepaRG (AID 2283537; active = hit-call score of the fitted dose curve at least 0.9, where 1 is the maximum; inactive = score below 0.9); settings: mRNA level, 48 h; actives raise or lower the signal
# Outline: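 TP53 transcript measured by qRT-PCR, normalized to three housekeeping genes, after 48 h treatment of human HepaRG cultures with chemicals from 100 uM downward in half-log steps (0.5% DMSO vehicle, serum-free induction medium). Up- or down-regulation fitted against DMSO.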
# [8] = read-out: UDP glucuronosyltransferase (UGT1A1), UGT1A1 (gene 54658); experiment: LTEA_HepaRG_UGT1A1: Life Technologies and Expression Analysis (LTEA) Assay for UDP glucuronosyltransferase (UGT1A1) using HepaRG (AID 2283538; active = hit-call score of the fitted dose curve at least 0.9, where 1 is the maximum; inactive = score below 0.9); settings: mRNA level, 48 h; actives raise or lower the signal
# Outline: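 HepaRG, 48 h chemical exposure (top 100 uM, half-log 8-pt, 0.5% DMSO vehicle), duplicate wells; qRT-PCR (TaqMan, Fluidigm array) for UGT1A1 mRNA, housekeeping-normalized; bidirectional curve fit vs DMSO baseline.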
# [9] = read-out: UDP glucuronosyltransferase (UGT1A6), UGT1A6 (gene 54578); experiment: LTEA_HepaRG_UGT1A6: Life Technologies and Expression Analysis (LTEA) Assay for UDP glucuronosyltransferase (UGT1A6) using HepaRG (AID 2283539; active = hit-call score of the fitted dose curve at least 0.9, where 1 is the maximum; inactive = score below 0.9); settings: mRNA level, 48 h; actives raise or lower the signal
# Outline: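 Human HepaRG cells were dosed for 48 h in serum-free induction medium with 0.5% DMSO vehicle, eight-point half-log series from 100 uM, in duplicate. UGT1A6 mRNA was measured by qRT-PCR, normalized to ACTB, GAPDH, POLR2A, and fitted bidirectionally against DMSO.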
# [10] = read-out: X-box binding protein 1 (XBP1), XBP1 (gene 7494); experiment: LTEA_HepaRG_XBP1: Life Technologies and Expression Analysis (LTEA) Assay for X-box binding protein 1 (XBP1) using HepaRG (AID 2283540; active = hit-call score of the fitted dose curve at least 0.9, where 1 is the maximum; inactive = score below 0.9); settings: mRNA level, 48 h; actives raise or lower the signal
# Outline: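 Differentiated human HepaRG cells in serum-free induction medium were exposed in duplicate for 48 h to eight half-log concentrations up to 100 uM in 0.5% DMSO. XBP1 mRNA was quantified by qRT-PCR, normalised to ACTB, GAPDH and POLR2A, with bidirectional fitting against DMSO.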
# [11] = LTEA_HepaRG_LDH_cytotoxicity: Cytotoxicity Assessment in the Life Technologies and Expression Analysis (LTEA) Assay (AID 2283563)
# Outline: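 Differentiated human HepaRG cells, plated 48 h beforehand, were switched to serum-free induction medium and exposed for 48 h to eight half-log concentrations (top 100 uM) in 0.5% DMSO. LDH was measured in spent medium; activity was fitted relative to DMSO vehicle.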
# [12] = TOX21_p53_BLA_p2_viability: Viability Assessment in the Tox21 HCT-116 p53 Agonism Beta-lactamase Assay, Phase 2 (AID 2283591);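 also: compound exposure lasted 16 h at 37 °C; actives lower the ATP signal meaning cytotoxicity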
# Outline: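 HCT-116 p53-bla cells (4000/well) rested 5 h at 37C, then received compounds in DMSO (217-fold dilution) for 16 h at 37C, 5% CO2. After the CCF4 read, CellTiter-Glo was added; ATP luminescence was read after 30 min at room temperature.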
# [13] = molecular target: Cellular tumor antigen p53 (Homo sapiens) (UniProt P04637); experiment: TOX21_p53_BLA_p2_ratio: Tox21 HCT-116 p53 Agonism Beta-lactamase Assay, Ratio, Phase 2 (AID 2283592)
# Outline: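 Ratio endpoint: beta-lactamase cleavage of CCF4-AM, blue (460 nm) over green (530 nm). HCT116 reporter line; 16 h treatment, 37C; substrate 2 h RT.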
# [14] = TOX21_p53_BLA_p3_viability: Viability Assessment in the Tox21 HCT-116 p53 Agonism Beta-lactamase Assay, Phase 3 (AID 2283593);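 also: cells exposed to compound for 16 h before reading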
# Outline: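 HCT-116 cells (4000/well) rested 5 h at 37C, then got DMSO compounds by pin tool (217-fold dilution) for 16 h at 37C, 5% CO2. After the bla read, CellTiter-Glo was added and luminescence read at 30 min, room temperature.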
# [15] = molecular target: Cellular tumor antigen p53 (Homo sapiens) (UniProt P04637); experiment: TOX21_p53_BLA_p5_ratio: Tox21 HCT-116 p53 Agonism Beta-lactamase Assay, Ratio, Phase 5 (AID 2283599)
# Outline: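 HCT-116 cells carrying a p53-inducible beta-lactamase reporter were seeded at 4000 cells/well and dosed after 5 h with compound in DMSO (217-fold dilution). After 16 h at 37C, CCF4-AM substrate was added for 2 h, and the 460/530 nm emission ratio was scored as gain-of-signal versus DMSO.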
# [16] = TOX21_p53_BLA_p5_viability: Viability Assessment in the Tox21 HCT-116 p53 Agonism Beta-lactamase Assay, Phase 5 (AID 2283600)
# Outline: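 Luciferase-coupled ATP quantitation of cells treated for 16 h (37C, 5% CO2) with test chemicals delivered in DMSO via a 217-fold dilution; 4000 cells/well; reagent incubated 30 min at room temperature before luminescence reading.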
# [17] = molecular target: Cellular tumor antigen p53 (Homo sapiens) (UniProt P04637); experiment: TOX21_p53_BLA_p4_ratio: Tox21 HCT-116 p53 Agonism Beta-lactamase Assay, Ratio, Phase 4 (AID 2283601)
# Outline: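 HCT116 cells carrying an inducible beta-lactamase reporter were plated at 4000 cells/well, rested 5 h, then exposed to compounds in DMSO (217-fold dilution) for 16 h at 37C. CCF4-AM substrate was loaded 2 h at room temperature; 460/530 nm emission ratio scored gain-of-signal versus DMSO.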
# [18] = molecular target: Cellular tumor antigen p53 (Homo sapiens) (UniProt P04637); experiment: TOX21_p53_BLA_p3_ratio: Tox21 HCT-116 p53 Agonism Beta-lactamase Assay, Ratio, Phase 3 (AID 2283596)
# Outline: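 Cells were seeded at 4000/well, rested 5 h at 37C, then dosed with DMSO compound solutions (217-fold dilution) for 16 h. CCF4-AM substrate was loaded for 2 h at room temperature, and the 460/530 nm emission ratio was fitted for gain of signal versus DMSO.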
# Sequence of Cellular tumor antigen p53 (Homo sapiens) (P04637 whole entry, looked up): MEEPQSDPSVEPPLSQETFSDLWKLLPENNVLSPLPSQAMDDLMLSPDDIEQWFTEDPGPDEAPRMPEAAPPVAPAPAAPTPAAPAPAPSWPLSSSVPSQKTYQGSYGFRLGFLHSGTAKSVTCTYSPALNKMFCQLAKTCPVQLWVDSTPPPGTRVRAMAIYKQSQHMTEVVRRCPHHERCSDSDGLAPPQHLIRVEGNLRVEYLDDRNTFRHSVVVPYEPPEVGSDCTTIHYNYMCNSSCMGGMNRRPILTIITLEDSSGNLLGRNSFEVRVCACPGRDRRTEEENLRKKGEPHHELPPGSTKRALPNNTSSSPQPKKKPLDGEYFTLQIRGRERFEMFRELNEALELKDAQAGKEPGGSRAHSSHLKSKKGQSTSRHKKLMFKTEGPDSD
smiles,measurement,setting,value
O=S(=O)(O)NC1CCCCC1,outcome,[1],inactive
CCCC(=O)OCCC(C)CCC=C(C)C (configuration not stated),outcome,[1],inactive
Nc1cc([N+](=O)[O-])ccc1Cl,outcome,[1],inactive
O=C[C@H](O)[C@H](O)[C@H](O)CO,outcome,[1],inactive
O=C(O)c1ccc([N+](=O)[O-])cc1,outcome,[2],inactive
same,outcome,[3],inactive
same,outcome,[4],inactive
same,outcome,"TIMP1, TIMP1 (gene 7076)",inactive
same,AC50,[5],0.646 µM (active)
same,outcome,[6],inactive
same,outcome,[7],inactive
same,outcome,[8],inactive
same,outcome,[9],inactive
same,outcome,[10],inactive
same,outcome,[11],inactive
same,outcome,[12],inactive
same,outcome,[13],inactive
same,outcome,[14],inactive
same,outcome,[15],inactive
same,outcome,[16],inactive
same,outcome,[17],inactive
OCc1cccnc1,outcome,[1],inactive
c1ccc2sc(SN(C3CCCCC3)C3CCCCC3)nc2c1,outcome,[1],inactive
Cc1ccc(C(C)C)cc1O,outcome,[1],inactive
CC1CCC(C(C)(C)O)CC1 (configuration not stated),outcome,[1],inactive
COC(=O)C1=C(C)NC(C)=C(C(=O)OCCN(C)Cc2ccccc2)C1c1cccc([N+](=O)[O-])c1 (configuration not stated),outcome,[1],inactive
Cc1cccc(Nc2ccccc2C(=O)O)c1C,outcome,[1],inactive
CCCC(C)C=O (configuration not stated),outcome,[1],inactive
COc1c(Cl)c(Cl)c(Cl)c(Cl)c1Cl,outcome,[1],inactive
Nc1nc2ccc([N+](=O)[O-])cc2s1,outcome,[1],inactive
N#Cc1nc(Cl)c(Cl)c(Cl)c1Cl,AC50,[1],56.8 µM (active)
CC(=O)/C=C/C1=C(C)CCCC1(C)C,outcome,[1],inactive
COc1cc2ncnc(Nc3cccc(Cl)c3)c2cc1OC,outcome,[1],inactive
Cc1ccc(C(=O)O)o1,outcome,[1],inactive
CCc1c(C)cc(N)c(CC)c1N,outcome,[1],inactive
CN(C)c1ccc(O)c2c1C[C@H]1C[C@H]3[C@H](N(C)C)C(=O)C(C(N)=O)=C(O)[C@@]3(O)C(=O)C1=C2O,outcome,[1],inactive
O=CCCc1ccccc1,outcome,[1],inactive
Clc1cccc(Cl)n1,outcome,[1],inactive
CSc1nnc(C(C)(C)C)c(=O)[nH]1,outcome,[1],inactive
C=O,outcome,[1],inactive
C=C(C)C(=O)OCc1ccccc1,outcome,[1],inactive
CCC/C=C/C=O,outcome,[1],inactive
CC1(C)[C@H](C(=O)OCc2cccc(Oc3ccccc3)c2)[C@@H]1C=C(Cl)Cl,outcome,[1],inactive
CC(C)(CO)[N+](=O)[O-],outcome,[1],inactive
Cc1ccc2sc3cccc(C)c3c2c1,outcome,[1],inactive
Clc1ccc2c(c1)C(N1CCNCC1)=Nc1ccccc1O2,AC50,[1],41.8 µM (active)
OCCOc1cccc(OCCO)c1,outcome,[1],inactive
O=[N+]([O-])c1ccc(C=Cc2ccc([N+](=O)[O-])cc2S(=O)(=O)O)c(S(=O)(=O)O)c1,outcome,[1],inactive
CCCCCCCCCCCCOCCO,outcome,[1],inactive
CC1COc2ccccc2N1C(=O)C(Cl)Cl (configuration not stated),outcome,[1],inactive
CCCCC[Si](OCC)(OCC)OCC,outcome,[1],inactive
O=C(COc1ccc(Cl)cc1)N1CCN(Cc2ccc3c(c2)OCO3)CC1,outcome,[1],inactive
CC(CCO)CCCC(C)(C)O (configuration not stated),outcome,[1],inactive
O=C1OC2(c3cc(Br)c(O)c(Br)c3Oc3c2cc(Br)c(O)c3Br)c2c(Cl)c(Cl)c(Cl)c(Cl)c21,outcome,[1],inactive
same,AC50,[12],46.2 µM (active) and 19.8 µM (active)
same,AC50,[13],16.8 µM (active)
same,outcome,[13],inactive
same,AC50,[18],50.7 µM (active)
same,outcome,[18],inactive
same,AC50,[15],50.2 µM (active)
same,outcome,[15],inactive
same,outcome,[16],inactive
same,AC50,[17],48.7 µM (active) and 26.5 µM (active)
CC1(C)OC[C@@H]2O[C@@]3(C(=O)O)OC(C)(C)O[C@H]3[C@@H]2O1,outcome,[1],inactive
Cc1c(Cl)c(=O)oc2cc(O)ccc12,outcome,[1],inactive
c1ccc2c(c1)c1cccc3ccc4cccc2c4c31,outcome,[1],inactive
same,outcome,[12],inactive
same,AC50,[13],15 µM (active)
same,outcome,[13],inactive
same,outcome,[14],inactive
same,AC50,[18],60.5 µM (active)
same,outcome,[18],inactive
same,AC50,[15],40.6 µM (active)
same,outcome,[15],inactive
same,outcome,[16],inactive
same,outcome,[17],inactive
Cc1cccc(C)c1[N+](=O)[O-],outcome,[1],inactive
